This note sets out measurements from PubChem BioAssay (NCI).

About 83,000 compounds went through this panel and 20% of them were active in at least one assay; those are over-represented in the sample as a whole.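 Percent growth is the endpoint: 0 to 100 indicates growth inhibition (40 means 60% inhibition), 0 means no net growth, and negative values indicate cell death.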 Calls of active or inactive are those of the source.

For this experiment, the system named is SNB-75 CNS. The experiment in a line: NCI-60 one-dose screen, 48 h (100 = growth as untreated, 0 = no growth, -100 = all killed). Particulars: 10 µM. Here is the method: Growth inhibition of the SNB-75 human tumor cell line is measured as a screen for anti-cancer activity. Cells are grown in 96 well plates and exposed to the test compound for 48 hours. Compounds are tested at a single concentration, which is 10^-5 M for most compounds. The reported endpoint is percent growth (GI% or GIPRCNT), where numbers from 0 - 100% represent growth inhibition, and numbers from -100% - 0 represent cell death. For example, a value of 40 represents 60% growth inhibition. A value of 0 means no net growth occurred over the course of the experiment. A value of -40 indicates 40% of cells at the beginning of the experiment died by the end of the experiment. A value of -100 means all cells are dead at the end of the experiment.
NCI-60 Human Tumor Cell Lines Screen was performed using the standard one-dose NCI protocol, which is described in more detail at https://dtp.cancer.gov/discovery_development/nci-60/default.htm.
Compounds with GIPRCNT values below 10 were considered active. Activity score was based on GIPRCNT using the following formula: […]
Score is 0 for GIPRCNT values of 100 or above, 50 for GIPRCNT values of 0, and 100 for GIPRCNT values of -100.
In the case of `O=C([O][Sn]([O]C(=O)c1ccccn1)([c]1ccccc1)[c]1ccccc1)c1ccccn1`, the growth was 49.3% (inactive).
In the case of `Nc1nc(-c2ccccc2)c(CCCOc2ccc(NC(=O)CBr)cc2)c(=O)[nH]1` it was 94.3% (inactive).
In the case of `COc1cc(C2C3=C(COC3=O)Nc3cc4c(cc32)CCC4)cc2c1OCO2` (stereo not given), the growth was 46.3% (inactive).
For `Nc1cccc(Cl)c1N`, the growth is 76.9% (inactive).
Turning to `COC(=O)c1cccc2c1N(C)c1c(cccc1C(=O)OC)CC2`, the growth was 106% (inactive).
In the case of `COc1ccc(C(=O)c2cc(OC)c3c(c2)OCO3)cc1O`, the growth was 30.6% (inactive).
`CC(=O)Nc1nc(N)nc(NC(C)=O)c1N=O`: the growth was 109% (inactive).
Under `COc1ccccc1CNCCCN1C(=O)c2ccc3c4c(ccc(c24)C1=O)C(=O)N(CCCNCCCCNCCCN)C3=O` stands -79.7% (active).
Consider `COc1ccc(C(=O)NC(=O)Nc2cc3c(cc2F)/C(=C/c2[nH]c(C)c(CCC(=O)O)c2C)C(=O)N3)c(F)c1`, for which the growth was 9.65% (active).
As for `CCOC(=O)C1=C(C)NC(C)=C(C(=O)OCC)C1(C)C`, the growth is 87.3% (inactive).
On to `CCC(C)/C(=C\C#N)NCCCN/C(=C/C#N)C(C)CC` (stereo not given), for which the growth was 92.1% (inactive).
Under `c1ccc(-c2cn(-c3ccccc3)c(-c3ccccc3)n2)cc1` stands 81.3% (inactive); under `COc1ccc(Nc2nc(N)nc3c2CCN(Cc2ccc(OC)cc2OC)C3=O)cc1`, 85.7% (inactive); under `C=C1CCC2C3(C)COC(c4c(OC)cccc4OC)OC3CCC2(C)C1C/C=C1/C(=O)OCC1O` (stereo not given), 50.8% (inactive).
In the case of `CC1(C)C(=O)/C(=C\c2ccc(C(F)(F)F)cc2)C[C@]2(C)[C@H]3CC[C@@H]4[C@H]5[C@H](C(=O)/C=C/c6ccc(C(F)(F)F)cc6)CC[C@]5(CO)CC[C@@]4(C)[C@]3(C)CC[C@@H]12` it was 83.7% (inactive); in that of `C=C(C)[C@@H]1C[C@@H]2Cc3cc(Cl)ccc3N1O2`, 99.2% (inactive).
As to `Cc1cccc(/C=N/Nc2cc(C)c3cccc(C)c3n2)n1`, the growth was 119% (inactive).
For the compound `COc1cc2c(c(OC)c1OC)-c1ccc(N)c(=O)cc1[C@@H](NC(C)=O)CC2`, the growth is 33.8% (inactive).
For the compound `CC(C)NCCCNC1=C(Cl)C(=O)c2ccccc2C1=O`, the growth was 79.4% (inactive).
`N#Cc1ccc(N2Cc3ccccc3OC3=C2C(=O)c2c(O)ccc(O)c2C3=O)cc1`: the growth is 76% (inactive).
As to `COc1cc(C2C3=C(COC3=O)Nc3cc4c(cc32)OCO4)cc2c1OCO2` (stereo not given), the growth was 42.2% (inactive).
Under `CC(C)(C)N1CCC1C(N)=O` (stereo not given) stands 89.3% (inactive).
In the case of `O=C(Nc1ccc(Cl)c(Cl)c1)NS(=O)(=O)c1cnccc1Oc1ccc(F)cc1` it was 79% (inactive).
For the compound `O=[N+]([O-])c1ccc(OCCCOc2ccccc2)cc1`, the growth is 97.2% (inactive).
As to `COC(OC)c1ccccc1`, the growth was 91% (inactive).
Regarding `COc1ccc(S(=O)(=O)n2ccc(-c3ccc4c(c3)CCC(C)(C)O4)n2)cc1OC`, the growth is 84.6% (inactive).
`Cn1ccc(=O)c(S(N)(=O)=O)c1`: the growth is 79.2% (inactive).
Take `COc1cc2c(cc1O)CCN1C[C@@H](CC(C)C)[C@@H](O)C[C@@H]21`: the growth is 107% (inactive).
As to `CCOC(=O)NNC(=S)Nc1ccccc1`, the growth is 95.2% (inactive).
In the case of `CCCCC(CC)OC(=O)C(Br)CC` (stereo not given) it was 90.1% (inactive).
Consider `CCCOC(=O)n1cccc1`, for which the growth was 75.4% (inactive).
In the case of `Cc1nn(-c2ccc(Cl)cc2)c2ncnc(N/N=C/c3cccc([N+](=O)[O-])c3)c12` it was 99.2% (inactive).
Consider `COc1cc(/C=C/C(=O)c2cccc(-n3cc(-c4cc(OC)c(OC)c(OC)c4)[nH]c3=O)c2)cc(OC)c1OC`, for which the growth was 44.6% (inactive).
In the case of `O=c1[nH]c(Nc2ccc(S(=O)(=O)O)cc2)nc2nc(Nc3ccc(NC(=S)Nc4ccccc4)cc3)nc(-c3ccc(O)cc3O)c12` it was 96.3% (inactive).
In the case of `Cc1ccc(Nc2nnc(-c3ccc(Cl)cc3)o2)c(C)c1` it was 78.7% (inactive); in that of `COc1ccc(CNCCCN2C(=O)c3ccc4c5c(ccc(c35)C2=O)C(=O)N(CCCNCCCCNCCCN)C4=O)c(OC)c1OC`, -26.8% (active).
On to `COc1ccc(-c2c(-c3cc(OC)c4c(c3)OCO4)noc2N)cc1`, for which the growth was 25.9% (inactive).
In the case of `COC1=C(OC)C(=O)C(CCCCCCCCCC[P+](c2ccccc2)(c2ccccc2)c2ccccc2)=C(C)C1=O` it was -44.5% (active); in that of `COc1cc(C2CC(c3ccc4c(c3)OCO4)=NN2C(C)=O)cc(OC)c1OC` (stereo not given), -12.1% (active).
With `COc1ccncc1S(=O)(=O)NC(=O)Nc1ccc(Cl)c(Cl)c1`, the growth was 78.3% (inactive).
